# This is part of a sample that, as a whole, favours compounds with a hit. Of some 79,000 tested, about 15% had one in any assay. Unmarked numbers belong to inactive results. The source made the active and inactive calls. Rule as the data show it: active = growth inhibition above about 70%; inactive = the rest. Where a SMILES comes first, the peptide text is derived from it.
# What was measured:
# [1] = NCI Yeast Anticancer Drug Screen. Data for the rad50 strain (AID 155);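 also: 0% = growth of vehicle-only cultures of the same strain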; conditions: S. cerevisiae rad50 strain growth inhibition; at 50.0 µM; hits give high values
# Summary of the method: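 Readout: growth inhibition relative to vehicle-treated cultures. Compound exposure was carried out in a genetically defined yeast strain deficient in DNA damage repair.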
# [2] = NCI Yeast Anticancer Drug Screen. Data for the mec2-1 strain (AID 157); conditions: S. cerevisiae mec2-1 strain, at 50.0 µM, hits give high values
# Summary of the method: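 Yeast mec2-1 mutant treated with compound. Readout: growth inhibition vs vehicle controls.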
# [3] = NCI Yeast Anticancer Drug Screen. Data for the sgs1 mgt1 strain (AID 161);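 also: 0% = growth of cultures given vehicle only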; conditions: S. cerevisiae sgs1 mgt1 strain, at 50.0 µM, hits give high values
# Summary of the method: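 Test agents were incubated with a DNA-repair-mutant yeast strain. Growth was then read and compared against vehicle-treated controls.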
# [4] = NCI Yeast Anticancer Drug Screen. Data for the cln2 rad14 strain (AID 165);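 also: 0% = growth equal to vehicle treated cultures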; conditions: S. cerevisiae cln2 rad14 strain, at 50.0 µM, hits give high values
# Summary of the method: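 cln2 rad14 yeast strain; compound exposure; growth inhibition read vs vehicle controls.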
# [5] = NCI Yeast Anticancer Drug Screen. Data for the bub3 strain (AID 167); conditions: S. cerevisiae bub3 mutant strain, at 50.0 µM, hits give high values
# Summary of the method: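 Readout: yeast growth inhibition, expressed relative to vehicle-only wells. The test organism is a mutant strain from a panel with lesions in DNA repair or checkpoint genes.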
# [6] = NCI Yeast Anticancer Drug Screen. Data for the mlh1 rad18 strain (AID 175); conditions: S. cerevisiae mlh1 rad18 strain growth inhibition; at 50.0 µM; hits give high values
# Summary of the method: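 Yeast w/ defined DNA-repair lesions; compound exposure; growth vs vehicle controls → % inhibition.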
Structure (SMILES),growth inhibition [1],growth inhibition [2] [%],growth inhibition [3],growth inhibition [4],growth inhibition [5] [%],growth inhibition [6] [%]
Cc1n[nH]c(=S)[nH]c1=S,-14.3%,-5.1,9.4%,-42.1%,-23.2,14.4
CCN(CC)C(=O)Sc1ccc(SC(=O)N(CC)CC)cc1,-5%,12.6,-2.05%,-5.65%,-3.3,-6.4
C=C1C(=O)OC2(C)CCC1CC1OC1(C)CCC=C(C)CCC2O (stereo unspecified),3.7%,-39.1,17.4%,8%,-17.7,-39.5
C[n+]1ccc(/C=C/c2c[nH]c3ccccc23)cc1,6.25%,10.8,3.6%,-1.75%,5.1,-8.3
O=C(Nc1ccccc1)c1nccc2ccccc12,1.45%,13,-6.45%,-17.1%,9.4,-3.95
CCCCCC[C@@H](O)C/C=C\CCCCCCCC(=O)OCC(C)O (stereo partly specified),22.1%,-2.35,8.9%,-30.6%,-2.85,-20.4
COc1ccc(-c2cc(-c3ccccc3)nc(/N=C\c3ccccc3)n2)c(O)c1,-10.7%,-20.4,-15.5%,-17.9%,-34.7,-51.2
CCOC(=O)c1cnc2cc3c(cc2c1Nc1cccc(C)c1)OCO3,-9.9%,-5,-5.85%,-57.8%,-1.45,-6
O=C(C[n+]1ccnc2ccccc21)c1ccc(Br)cc1,15.7%,-3.05,2%,6.45%,-6.6,13
COc1ccc(/C=N\S(=O)(=O)c2ccc(OC)cc2)cc1,16.3%,13.7,15.1%,8.8%,2.2,0.5
Cc1c2c(c(C)c3c1C(=O)c1cc4c(cc1C3=O)OCO4)OC(C)O2,-10.5%,-15.5,-18.6%,-28.4%,-47.7,-18.6
CC(C)(C)OC(=O)NC1CC=CCC1NC(=O)OC(C)(C)C (stereo unspecified),-52.7%,-11.6,-16.6%,-19.6%,-17.8,-29.1
Cc1[nH]n(C(=O)c2ccc(Cl)cc2)c(=O)c1/C=C1\C(O)=CC(=O)c2ccccc21,31.6%,-6.85,18.7%,-19.6%,30.7,16.9
COC(SC)(SC)c1cc(-c2c(Cl)cccc2Cl)no1,-7.25%,-7.55,-3.1%,4.3%,27.6,-4.15
CCOC(=O)c1cc(C)nc2ccc(Br)cc12,-3.2%,3.45,-11.2%,-5.85%,4.2,-11.7
Cc1ccc(C2=Nn3c(nc4sc(C)c(C)c4c3=O)SC2)cc1,-27.9%,-3.25,-23.1%,6.15%,-22.1,-10.6
COC1(OC)C2(Cl)C3=CCCC=C3C1(Cl)C(Cl)=C2Cl,27.5%,9.45,11.7%,29.8%,15.6,-6.65
OCC1OC(c2scc3c(=S)nc[nH]c23)C(O)C1O (stereo unspecified),-5.9%,-13.7,-9.45%,19.6%,12.6,-11.2
O=C(NCCCBr)Nc1cccc2c1CCCC2,-7.45%,5.9,2.5%,-31.5%,-20.9,-21.1
c1ccc2cc(N3CCOCC3)ccc2c1,-19.1%,-27.4,-7.3%,-19.9%,-22.8,2.3
CC(=O)N1c2ccccc2C2=NN(C)C(=N)SC21 (stereo unspecified),-27.6%,-5.7,-27.3%,-7.65%,-5.2,1.65

Structure (SMILES),growth inhibition [1],growth inhibition [2] [%],growth inhibition [3],growth inhibition [4],growth inhibition [5] [%],growth inhibition [6] [%]
O=C(CC(=O)N(C(=O)c1ccccc1)c1ccc(Cl)cc1)N/N=C\c1cc(N=Nc2ccccc2Cl)ccc1O,-13.8%,-10.1,14.8%,15.2%,-21.4,9.1
COc1ccc(C2Oc3cc(OC)c(OC)cc3C2CCl)cc1OC (stereo unspecified),-20.1%,1.85,-46.8%,-0.4%,-26.9,-35.2
O=C(NN1C(=O)C(Cl)C1c1cccc(O)c1)c1ccccc1O (stereo unspecified),-47.5%,-34,-32.8%,5.55%,-29.2,-39.1
COC1OC(CO)C(OC(C)=O)C(OC(C)=O)C1OC(C)=O (stereo unspecified),-2.05%,16.5,2.9%,-14.5%,12.6,1.8
Cc1c(-c2ccccc2)cc(O)c2nc3ccccc3n12,-31.2%,6.45,-16.6%,2.45%,11.9,-36.9
CC1CCC(=O)N1C (stereo unspecified),-19.1%,-1.35,-16.1%,-21.6%,-0.45,-9.5
CN1C(=O)N/C(=C\c2ccc(S(=O)(=O)N/N=C/c3ccccc3)cc2)C1=O,16.4%,44.9,20.1%,-2.55%,2.75,39.9
C=CCc1cc(OC)c2c(c1)C(OC)CC(c1ccc(OC)c(OC)c1)O2 (stereo unspecified),-3.7%,-34.3,-6.05%,12.6%,-12.7,-17.9
CCOC(=O)Cc1cccnc1N,-3.15%,-9.45,-19.9%,-3.9%,1,-2.25
CCOC(=O)c1ccnc2ccccc12,-5.05%,-3.75,1.1%,-4.85%,5.65,3.7
O=C1CSC(c2cccs2)N1c1nncs1 (stereo unspecified),27.4%,-14.8,19.3%,14.6%,11.6,21.6
CC(NNC(=S)N1CCCCCC1)c1cccc[n+]1[O-] (stereo unspecified),97.4% (active),8.3,96.5% (active),97.6% (active),14.3,33.6
C[n+]1c(/C=C/C=C/c2ccccc2)oc2ccccc21,-38.3%,-2.25,-22.6%,-11.2%,5.8,9.7
CC1CCCCCN1CCC(=O)c1ccccc1 (stereo unspecified),17.9%,25.1,17.9%,19.2%,32.6,8.65
COc1ccc(/C=C2\CCN=C2c2ccccc2)cc1OC,-1.65%,-1.85,2.85%,-23.3%,4.4,2.65
CC(=O)NC(C(=O)N1CCCC1C(=O)O)C(C)C (stereo not drawn) (Ac-Val-Pro-OH; configuration not given here),7.9%,-3.15,-6.65%,1.7%,-19.1,0.6
CCCCCC/C(C)=C/CCC(C)=O,12.4%,4.15,14.8%,11.3%,4.7,-0.25
CC1(C)OC(=O)C=C([O-])O1.CC1(C)OC(=O)C=C([O-])O1.CC[O-].CC[O-].[Ti+4],-20.8%,-36.2,3.6%,-8.95%,-11.7,-3.15
O=C(O)CCCCCCCCC(=O)O,-7.55%,-39,7.9%,-12.6%,-23.8,-17.6
COC(=O)C1=NC(=O)C(C#N)=C(C(=O)OC)C1(C(=O)c1ccc(OC)cc1)c1ccc(OC)cc1 (stereo unspecified),-39.9%,3.7,-9.15%,13.8%,11.9,-12.1
